# “And” between values parts separate entries of the source, which are not always exact repeats. Identical values can stand only once. Among all 420,000 compounds or so, about 50,000 (12%) were called active. Inconclusive results (about 26%) are left out. The call rests on the fitted dose curve; in most records, active means well fitted inhibition curve with a large enough effect; inconclusive means small, poorly fitted or top-dose-only effect; inactive means flat fitted curve, though single readings scatter. Shown is part of a subset that was picked to be rich in actives.
# Assay: qHTS for Inhibitors of human tyrosyl-DNA phosphodiesterase 1 (TDP1): qHTS in cells in presence of CPT; further: nearly all actives have a fitted effect of over 55% in size
# Conditions: chicken DT40 Tdp1-/-;hTDP1 cells + 20 nM CPT, ATP luminescence, 48 h; series mostly up to 46.2 µM; activity change, negative = growth inhibition: at the top concentration
# Procedure, shortened: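 Cell growth measured by CellTiter-Glo luminescence after a minimum 48 h, 37 C compound exposure with 20 nM CPT in Tdp1-knockout DT40 cells stably expressing hTDP1, seeded 400/well; qHTS titration format.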
# On the % scale 0 is the no-effect control and ±100 the full control effect; potency means the concentration at half of the fitted maximal effect.
Compound,"activity change, negative = growth inhibition",Potency
COc1ncc2nc(-c3ccc(Cl)cc3)c(=O)n(-c3ccccc3)c2n1,29% (inactive),–
O=C(NCc1ccc2c(c1)CCN2C(=O)c1ccccc1)Nc1cc(F)ccc1F,–,16.4 µM (active)
CCOC(=O)C(Cc1ccccc1)NC(=O)CCc1c(C)nc2c(c(C)nn2-c2ccc(C)c(C)c2)c1C (centres undefined),-29.9% (inactive),–
COc1ccccc1C(CNC(=O)c1ccc(C)c(S(=O)(=O)N2CCCCC2)c1)N(C)C (centres undefined),-24.5% (inactive),–
CCN1C(=O)N[C@@H](c2ccccc2)[C@H](C(C)=O)[C@H]1C,-20% (inactive),–
CCCOC1CCCN(Cc2cn(C)nc2-c2ccccc2F)C1 (centres undefined),17% (inactive),–
CC(C)c1ccc(C(=O)NCCCc2ccccc2)cc1,-11.7% (inactive),–
Cn1nc(-c2ccccc2)c2cc([N+](=O)[O-])ccc21,-2.27% (inactive),–
COc1ccc(CNS(=O)(=O)c2ccc(NC(=O)N3CCCCC3)cc2)cc1,–,18.4 µM (active)
CC(=O)c1ccc(N2Cc3ccccc3C2)cc1,11.7% (inactive),–
O=C(c1ccc(S(=O)(=O)c2ccccc2)cc1)N1CCCCCC1,-25.4% (inactive),–
Cc1cccc(NC(=O)CSc2nc(-c3ccco3)cc(C(F)(F)F)n2)c1C,–,10.3 µM (active)
Nc1ncnc2c1ncn2[C@@H]1O[C@H](C(=O)NS(=O)(=O)c2c(Cl)nc3sccn23)[C@@H](O)[C@H]1O,2.79% (inactive),–
CCC(=O)Nc1ccc(C(=O)NNC(=O)c2ccc(Cl)cc2)cc1,-2.54% (inactive),–
COc1ccc(NC(=O)CCNS(=O)(=O)c2ccc3c(c2)c(=O)n(C)c(=O)n3C)cc1OC,1.91% (inactive),–
CN(C)S(=O)(=O)c1cccc(NC(=O)Cc2ccsc2)c1,-1.21% (inactive),–
COCC(=O)Nc1c(C(=O)N2CCCC2)oc2ccccc12,18.4% (inactive),–
O=C(CCc1nc(CN2CCN(S(=O)(=O)c3ccc(F)cc3)CC2)no1)N1CCCCC1,-5.76% (inactive),–
COc1cc2c(cc1OC)C(Cc1cc(OC)c(OC)cc1[N+](=O)[O-])=NCC2,–,5.17 µM (active)
O=C(Nc1ccc(Cl)cc1)c1csc([C@@H]2O[C@H](CO)[C@H](O)[C@H](O)[C@H]2O)n1,-10.8% (inactive),–
COc1ccc(CNS(=O)(=O)c2cc3c4c(c2)CCN4C(=O)CC3)cc1,-20% (inactive),–
COCC(C)NS(=O)(=O)c1ccc(N2CCCCS2(=O)=O)cc1 (centres undefined),-29.7% (inactive),–
N#C/C(=C/c1ccc(Cl)cc1)NC(=O)c1ccccc1,-13.7% (inactive),–
COc1ccc(N(CC(=O)Nc2cc(OC)cc(OC)c2)S(=O)(=O)c2c(C)n[nH]c2C)cc1,-29.6% (inactive),–
CC(C)c1ccc(NC(=O)COC(=O)c2ccc(CN3CCCC3=O)cc2)cc1,-5% (inactive),–
CC(=O)c1cccc(NC(=O)c2cc(C)nn2-c2ccccc2)c1,2.05% (inactive),–

Compound,"activity change, negative = growth inhibition",Potency
O=C(Oc1ccc(Br)cc1C(=S)N1CCOCC1)c1cccc([N+](=O)[O-])c1,-14.6% (inactive),–
Cc1cccc(C)c1NC(=O)N1CC(C)OC(C)C1 (centres undefined),-2.12% (inactive),–
CCCCn1c(N)c(N(Cc2ccccc2OC)C(=O)COc2cc(C)ccc2Cl)c(=O)[nH]c1=O,0.516% (inactive),–
COc1cc(NC(=S)N2CCCC(C)C2)c(OC)cc1Cl (centres undefined),0.248% (inactive),–
CCCCCCC(=O)Nc1nc(C)c(-c2csc(Nc3cccc(OC)c3)n2)s1,–,20.6 µM (active)
O=C(Cc1cccs1)Nc1cccc(-c2nc3ccccc3[nH]2)c1,-13.9% (inactive),–
CCCCN(C(=O)c1ccc(C)o1)c1c(N)n(CCCC)c(=O)[nH]c1=O,7.98% (inactive),–
COc1ccc(CCNC(=O)c2ccc3c(c2)nc(C)n3-c2ccc(Br)cc2)cc1OC,–,20.6 µM (active)
COc1cc(/C=C2\SC(=S)N(Nc3ncc(C(F)(F)F)cc3Cl)C2=O)cc(OC)c1OC,-17.6% (inactive),–
CC(=O)C[C@@H]1OC[C@H](CO)N1S(=O)(=O)c1ccc(C)cc1,-5.46% (inactive),–
Cc1cc(C(C)(C)C)cc(C)c1N,-4.73% (inactive),–
Cc1ccc(CNC(=O)c2ccc(CS(=O)Cc3cccc(Cl)c3)o2)cc1 (centres undefined),-23.5% (inactive),–
O=C(O)C(F)(F)C(NCc1ccccc1)c1ccccc1 (centres undefined),-10.3% (inactive),–
O=C(COc1ccccc1)OCc1cc(=O)n2nc(-c3cccs3)sc2n1,-2.16% (inactive),–
CC(=C/c1ccccc1)/C=N/NC(=O)c1cc(C)oc1C,-28% (inactive),–
COc1ccc(/C=C/c2noc(-c3ccccc3OC(C)=O)n2)cc1,0.465% (inactive),–
Cc1ccccc1/C=C\c1nc(O)c([N+](=O)[O-])c(=O)[nH]1,1.6% (inactive),–
CCCCn1c(N)c(N(CCC(C)C)C(=O)COC(=O)c2cccnc2OCC)c(=O)[nH]c1=O,-10.1% (inactive),–
COc1ccc(C(=O)NC2CCN(C(=S)NCCc3ccccc3)CC2)cc1,-9.89% (inactive),–
O=C(OCc1nnc(-c2ccccc2)o1)c1cc(=O)[nH]c2ccccc12,-0.538% (inactive),–
COc1ccc(/C=N/NC(=O)c2ccccc2)cc1OS(=O)(=O)c1ccccc1,-71.7% (inactive),–
Cc1ccc(NC(=O)N2CCC(C(=O)NCc3ccc(F)cc3)CC2)cc1,-17.6% (inactive),–
CC(C)=N/N=C1/NC(=O)C(Cc2ccccc2)S1 (centres undefined),8.07% (inactive),–
N#Cc1c(N)nc2c3c(sc(=N)c2c1N)NC(=O)CC3c1ccccc1Cl (centres undefined),-88.9% (inactive),–
COc1ccccc1N1CCN(C(=O)C(=O)N/N=C/c2ccccc2F)CC1,-7.99% (inactive),–
Nc1ccc(C(=O)Nc2ccccc2N)cc1,–,2.37 µM (active) and 5.8 µM (active)

Compound,"activity change, negative = growth inhibition",Potency
O=C(Nc1nnc(S(=O)(=O)N2CCCc3ccccc32)s1)c1cccc(F)c1,–,16.4 µM (active)
CCOc1ccc(CCNC(=O)Cn2nc(CC)n3c(cc4sc(CC)cc43)c2=O)cc1OCC,–,16.4 µM (active)
COC(=O)c1ccc(S(=O)(=O)N2CCc3ccccc3C2)cc1,3.02% (inactive),–
Cc1ccc(S(=O)(=O)Nc2nc3ccccc3s2)cc1[N+](=O)[O-],5.53% (inactive),–
Cc1cccc(NC(=O)CSc2nc3c(c(=O)[nH]2)CCCC3)c1C,-21.3% (inactive),–
CC1=C(C(=O)Nc2ccccc2)C(c2ccc(C)cc2)n2nc(SCc3ccccc3C)nc2N1 (centres undefined),3.41% (inactive),–
CC1Cc2ccccc2N1CC(=O)Nc1ccc2c(c1)OC(F)(F)O2 (centres undefined),-15.8% (inactive),–
COc1ccc(OC)c(/C=N/NC(=O)c2ccc[n+](CC(=O)c3ccccc3)c2)c1,-15.7% (inactive),–
CCCC(=O)n1nc(-c2ccccc2)nc1N,-6.98% (inactive),–
CCCc1nn2c(=O)cc(CSCC(=O)Nc3cccc(C)c3)nc2s1,-12.7% (inactive),–
Cc1c(Br)c([N+](=O)[O-])nn1CC(=O)N1CCN(Cc2ccccc2)CC1,0.502% (inactive),–
NC(=O)c1cc2ccccc2o/c1=N/NC(=O)c1cccc(F)c1,-23.1% (inactive),–
O=C(COC(=O)c1cccs1)Nc1ccccc1Cl,8.81% (inactive),–
O=C(CCC(=O)c1ccccc1)NCc1cccc(C(F)(F)F)c1,-19% (inactive),–
CCNC(=O)COc1cc(C)c(Br)c(C)c1,-8.79% (inactive),–
COc1ccc(CCNC(=O)c2cnc3sc(N4CCCCCC4)nn3c2=O)cc1OC,–,11.6 µM (active)
COc1ccc(C(=O)N/N=c2\oc3ccccc3cc2C(N)=O)cc1,-8.26% (inactive),–
COc1ccc(-c2nc(CS(=O)CC(=O)NCc3cccnc3)c(C)o2)cc1OC (centres undefined),-7.55% (inactive),–
c1ccc(CSCCc2ccncc2)cc1,-26.6% (inactive),–
Cc1ccccc1CSCCNC(=O)c1ccc(N(C)S(=O)(=O)c2ccccc2)cc1,–,18.4 µM (active)
N#Cc1nc(-c2ccc(OCc3ccccc3)cc2)oc1NCCCN1CCOCC1,–,20.6 µM (active)
CC(=O)c1ccc(NC(=O)CSc2nnc(NC(=O)Nc3ccccc3)s2)cc1,-18.4% (inactive),–
CCOc1ccc(N2CC(C(=O)N/N=C/c3sccc3C)CC2=O)cc1 (centres undefined),9.79% (inactive),–
O=C(CSc1nc2ccccc2[nH]1)Nc1nc(-c2ccccc2)c(-c2ccccc2)o1,12.2% (inactive),–
CCC(=O)N1CCc2cc(Br)cc(S(=O)(=O)CCC(=O)N3CCN(c4ccc(F)cc4)CC3)c21,–,20.6 µM (active)
Cc1csc2nc(COc3ccc(NC(=O)COc4ccccc4)cc3)cc(=O)n12,-21.1% (inactive),–

Compound,"activity change, negative = growth inhibition",Potency
COc1cccc(/C=C/c2ccc3ccccc3n2)c1OC(C)=O,-23.5% (inactive),–
CC(C)Cn1c(N2CCN(C(=O)/C=C/c3ccccc3)CC2)nc2ccccc21,–,18.4 µM (active)
CCc1ccc(N(C(=O)c2csnn2)C(C(=O)NC2CCCCC2)c2ccncc2)cc1 (centres undefined),5.47% (inactive),–
CCNC(=O)c1cnn(-c2ccccc2)c1-c1ccccc1,-25.6% (inactive),–
Cc1ccn(-c2cccc(-n3ccc(C)n3)n2)n1,-1.46% (inactive),–
Cc1cccc(C(=O)N2CCc3cc(CNC(=O)Cc4ccc(F)cc4)ccc32)c1,–,16.4 µM (active)
c1ccc(Cc2ccc(OCCn3ccnc3)cc2)cc1,–,20.6 µM (active)
COc1ccc(CCn2c(NCCCN3CCOCC3)nc3c2c(=O)[nH]c(=O)n3C)cc1,-3.75% (inactive),–
O=C(Nc1ccccc1F)c1ccc(Cn2cc(Br)cn2)cc1,-29.2% (inactive),–
COCCNc1ccc(-c2n[nH]c(=O)c3ccccc23)cc1[N+](=O)[O-],–,14.6 µM (active)
CCc1ccc(CNC(=O)C2CCN(c3nnc(C)c4c(C)n(-c5ccc(C)cc5)nc34)CC2)cc1,–,5.17 µM (active) and 16.4 µM (active)
CCc1nnc(NC(=O)c2cc(S(=O)(=O)N3CCCCC3)ccc2C)s1,-3.57% (inactive),–
c1ccc(C2CNCc3c2ccc2ccccc32)cc1 (centres undefined),–,14.6 µM (active)
CCc1nnc(NC(=O)/C=C/c2ccc(C)o2)s1,0.648% (inactive),–
CCC(=O)/C(=C(/O)c1ccccc1)c1nc2ccccc2[nH]1,-24.3% (inactive),–
COc1ccccc1/C=C/C(=O)NC1CC2CCC1C2 (centres undefined),-17.6% (inactive),–
CCCOc1ccc(C(=O)CCC(=O)OC(C)C(=O)Nc2ccc(NC(C)=O)cc2)cc1 (centres undefined),12.4% (inactive),–
Cc1cc(C)nc(NS(=O)(=O)c2ccc(NC(=O)c3cc(=O)c4ccc(C)c(C)c4o3)cc2)n1,-16.9% (inactive),–
COc1ccc(/C=C(\NC(=O)c2ccc(OC)c(OC)c2)C(=O)NCCc2c[nH]c3ccccc23)cc1,-1.48% (inactive),–
C=CCn1c(CCNC(=O)c2ccccc2F)nnc1SCC(=O)Nc1ccc(OC)cc1,9.16% (inactive),–
COc1ccc(N2CCN(S(=O)(=O)c3ccc4c(c3)N(C(C)=O)CCO4)CC2)cc1,-25.4% (inactive),–
Cn1cccc1C(C#N)c1ccccc1C#N (centres undefined),-1.65% (inactive),–
Cc1ccc(-c2cc(=O)c3ccc(F)cc3[nH]2)cc1,–,18.4 µM (active)
C[C@H]1NS(=O)(=O)c2cc(Cl)ccc2O[C@@H]1c1ccccc1,–,inactive
CCCc1c(C)nc2c(Br)cccc2c1Cl,-1.98% (inactive),–
Cc1cccc(C)c1-n1c(C)cc(/C=C2\C(=O)NN(c3ccccc3)C2=O)c1C,-17.4% (inactive),–
